From PubChem BioAssay
The list is not random: actives were taken first. Their share in the collection is about 1.1%.
S-ASM inh: Inhibitors of Secretory Acid Sphingomyelinase (S-ASM): qHTS; Sphingomyelin phosphodiesterase (Homo sapiens), P17405; placental ASM, HMU-PC fluorogenic substrate, 60 min; Potency, µM (doses to about 57.5 µM), for the others: at the highest dose activity change, negative = inhibition, most hits filed as inhibitors; 340,000 compounds, 0.006% hits; AID 504937, 2011; also: potency is read from the fitted curve at half-maximal effect
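Human placenta-derived ASM preincubated with compound 10 min at room temperature, then reacted with 9 uM (final) fluorogenic HMU-PC substrate for 60 min at 37 C. Stop solution raises pH to 10; fluorescence read at Ex 386/Em 447 nm.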
RXFP1 antagonist: qHTS Assay for Antagonists of the Relaxin Receptor RXFP1. HEK293-RXFP1, relaxin-stimulated cAMP HTRF, 30 min; hits give low values. activity change, negative = inhibition, % at 57.5 µM. Relaxin receptor 1 (Homo sapiens), Q9HBX9. 350,000 compounds, 0.59% hits. AID 1259400, 2018;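 active = activity change of -60% or lower, but not beyond a set lower limit; inconclusive = change between -60% and -40%, or beyond the set limit; inactive = change above -40%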; also: % is scaled to controls: 0 for no effect and ±100 for the full control effect
Target sequence (Q9HBX9 whole entry, looked up): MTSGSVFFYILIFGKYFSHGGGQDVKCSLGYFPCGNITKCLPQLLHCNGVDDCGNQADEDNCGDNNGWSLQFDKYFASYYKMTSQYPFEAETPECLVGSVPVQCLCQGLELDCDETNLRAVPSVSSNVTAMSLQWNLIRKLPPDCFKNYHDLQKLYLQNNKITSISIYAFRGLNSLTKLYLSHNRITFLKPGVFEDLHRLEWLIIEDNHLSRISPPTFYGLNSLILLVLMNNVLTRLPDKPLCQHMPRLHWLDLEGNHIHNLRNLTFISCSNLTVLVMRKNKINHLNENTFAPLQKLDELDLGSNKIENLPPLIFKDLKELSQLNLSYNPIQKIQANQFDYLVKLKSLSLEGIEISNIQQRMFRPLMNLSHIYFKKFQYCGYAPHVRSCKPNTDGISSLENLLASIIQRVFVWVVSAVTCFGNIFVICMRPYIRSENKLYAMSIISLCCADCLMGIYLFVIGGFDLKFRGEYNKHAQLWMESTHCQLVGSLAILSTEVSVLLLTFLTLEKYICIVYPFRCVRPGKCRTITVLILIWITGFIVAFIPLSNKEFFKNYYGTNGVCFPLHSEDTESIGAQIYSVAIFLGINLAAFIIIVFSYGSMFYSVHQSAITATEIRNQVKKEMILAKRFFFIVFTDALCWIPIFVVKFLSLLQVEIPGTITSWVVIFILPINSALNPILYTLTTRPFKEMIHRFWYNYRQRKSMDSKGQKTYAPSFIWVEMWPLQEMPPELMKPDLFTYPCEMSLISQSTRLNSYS
RXFP1 agonist: qHTS Assay for Agonists of the Relaxin Receptor RXFP1. Potency, µM (doses to about 57.5 µM), for inactives: at the top dose activation, hits mostly activators. 370,000 compounds, 0.3% hits. HEK293T-RXFP1 cAMP TR-FRET, 30 min; response scale: percent of porcine relaxin response, buffer zero. Relaxin receptor 1 (Homo sapiens), Q9HBX9. AID 2676, 2010; also: potency is read from the fitted curve at half-maximal effect; % is scaled to controls: 0 for no effect and ±100 for the full control effect; nearly all actives have a fitted effect of over 60% in size
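HEK293 cells stably expressing RXFP1, treated 30 min at 37C with compounds plus PDE4 inhibitor Ro 20174; cAMP measured by HTRF TR-FRET. Normalized to buffer and 29 nM porcine relaxin; EC50 by Hill fit.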
Integrin act MD: qHTS for Activators of Integrin-Mediated Alleviation for Muscular Dystrophy; alpha7betagal myoblasts, beta-gal FDG fluorescence, 48 h; Potency, µM (highest dose often 38.3 µM), for the others: at the top dose activation, most hits filed as activators; 350,000 compounds, 0.064% hits;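 also: potency is read from the fitted curve at half-maximal effect; 100% = response of the positive control SU9516; nearly all actives have a fitted effect of over 60% in size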
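Alpha7betagal+/- myoblasts (passage 13) were plated 16-24 hr, then exposed to compounds (1:260 dilution of DMSO stock) for 48 hours at 37C. After MPER lysis, β-galactosidase reporter activity was read as FDG fluorescence (ex 480/em 540) after 30 minutes.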
gsp antag: qHTS for Antagonists of gsp, the Etiologic Mutation Responsible for Fibrous Dysplasia/McCune-Albright Syndrome: qHTS | AID 624288, 2012 | gsp-mutant cells, cAMP HTRF, 30 min | Potency, µM (doses to about 76.9 µM), for inactives: top-dose activity change, negative = inhibition, actives largely listed as inhibitors | 340,000 compounds, 0.4% hits; calls by dose curve; cell line not stated here;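 also: intracellular cAMP measured with PDE inhibitor Ro 20-1724 present during compound exposure; potency is read from the fitted curve at half-maximal effect; % is scaled to controls: 0 for no effect and ±100 for the full control effect; nearly all actives have a fitted effect of over 65% in size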
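HTRF cAMP read-out (cAMP-d2 plus anti-cAMP antibody-K in lysis buffer, 30 min RT). Before lysis, cells are exposed to compounds with […] for 30 min at 37C in DPBS containing Ca/Mg, BSA and Tween 20.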
gsp agonist: qHTS for Agonist of gsp, the Etiologic Mutation Responsible for Fibrous Dysplasia/McCune-Albright Syndrome: qHTS | gsp mutant cells, cAMP HTRF, 30 min | 340,000 compounds, 0.13% hits | AID 624287, 2012 | Potency, µM (top dose mostly 76.9 µM), without a hit: at the highest dose activation (cAMP increase), usual class: activators; active = well fitted activation curve with a large enough effect; inconclusive = small, poorly fitted or top-dose-only effect, or another doubt; inactive = no such curve, though single readings can be large or run the other way; cell line not stated here;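 also: phosphodiesterase inhibitor Ro 20-1724 added with compounds to block cAMP breakdown; potency is read from the fitted curve at half-maximal effect; nearly all actives have a fitted effect of over 60% in size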
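Cells in DMEM/10% FBS with G418 were pretreated with compounds in DMSO plus […] (300 uM stock) for 30 min at 37C. cAMP was measured by HTRF (cAMP-d2 plus anti-cAMP antibody-K) after 30 min at room temperature.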
An asterisk follows results filed as active; ? = inconclusive; . = no result given; [ ] = remark or other dose. Unless noted, calls follow the shape of the dose curve; as a rule, active = well fitted curve in the direction sought with a large enough effect; inconclusive = small, poorly fitted or top-dose-only effect, or another doubt; inactive = no such curve, though single readings can be large; an effect the other way counts as inactive or inconclusive.

SMILES	S-ASM inh	RXFP1 antagonist	RXFP1 agonist	Integrin act MD	gsp antag	gsp agonist
Cc1cc(/C=C2/C(=N)N3C(=NC2=O)SN=C3S(C)(=O)=O)c(C)n1-c1ccc(F)cc1	40%	0	-1%	?	-20%	2%
CS(=O)(=O)c1ncc(Cl)c(C(=O)Nc2ccc(N3CCOCC3)cc2)n1	-1%	-14	0%	-53%	2%	1%
COc1ccc(NC(=O)CSc2nnc(Cc3cccs3)n2-c2ccc(C)cc2)cc1	-9%	-2	1%	-27%	32µM*	-46%
CCCCOc1ccc(-c2c(C(=O)Nc3ccccc3)c(C)[nH]c(=S)c2C#N)cc1	-7%	28	22µM*	3%	15%	2.5µM*
O=C(CN1C(=O)S/C(=C\c2ccccn2)C1=O)Nc1ccccc1	5%	8	0%	-6%	3%	17%
CCc1cccc(NC(=O)C2CCCN(c3cnccn3)C2)c1 (centres undefined)	22%	11	1%	8%	-8%	-64%
COC(=O)CCN(C)CCC(=O)OC	1%	-7	1%	-23%	50µM*	7%
CCOc1ccccc1OCC(=O)NNC(=O)Cn1cnc2c1c(=O)n(C)c(=O)n2C	1%	-8	22µM*	0%	12%	-5%[15.4 µM]
O=[N+]([O-])c1ccccc1/C=C/C=N/n1c(-c2cc(-c3ccccc3)n[nH]2)n[nH]c1=S	-2%	-69*	1%	-21%	-29%	-2%[15.4 µM]
Cc1ccc2sc(N(CCCN(C)C)C(=O)c3ccc(Br)s3)nc2c1C	-15%	-77*	7%	-63%	8%	5%[15.4 µM]
COc1cc(OC)cc(-n2nc(C(=O)NCCCN3CCOCC3)c3ccccc3c2=O)c1	-1%	-16	0%	-27%	2%[15.4 µM]	?
CC(C)NC(=O)CSc1nc(N)c(NC(=O)c2ccccc2F)c(=O)[nH]1	1%	17	-1%	7%	-4%	-44%
CC(C)C(=O)N1CCC2(CC1)Oc1ccc(F)cc1C(=O)C21CC(c2cccnc2)=NO1 (centres undefined)	.	.	0%	.	.	.
COc1ccccc1C(=O)NCCOc1ccc(C(C)(C)C)cc1	3%	-10	2%	8.9µM*	?	-12%
Cn1cc(S(=O)(=O)N2CCCC2)cc1C(=O)NCc1ccccc1Cl	4%	-73*	5%	21%	-5%	-58%
CC(NC(=O)c1cccc(S(=O)(=O)N2CCN(Cc3ccccc3)CC2)c1)c1ccc(Br)cc1 (centres undefined)	-1%	-5	0%	-38%	1%	-10%
O=C(Nc1nc(-c2ccccc2)cs1)c1ccc(N2CCOCC2)c([N+](=O)[O-])c1	?	-30	1%	-41%	32µM*	-5%[15.4 µM]
COc1ccc(NC(=O)/C(C#N)=C\c2ccc(-c3cc(C(=O)O)ccc3C)o2)cc1	-4%	-1	0%	5%	45µM*	-24%
Cc1ccc(O)c(N=Cc2cc(Cc3ccccc3)cc([N+](=O)[O-])c2O)c1	-19%	?	-1%	-58%	?	2%[15.4 µM]
CC(NC(=O)c1ccc2c(c1)N(Cc1ccc(Cl)cc1)C(=O)c1ccccc1S2=O)c1ccccc1 (centres undefined)	.	.	-1%	.	.	.
CC(C)=NNc1nc2c(c(=O)[nH]c(=O)n2C)n1CCCc1ccccc1	-2%	3	6%	-21%	-12%	-28%
CC(C)(C)c1ccc(C(=O)NC(=S)NCc2ccco2)cc1	-3%	-4	1%	-12%	-9%	3%
Cc1cc(-c2ccccc2)n2nc(N)nc2n1	7%	1	0%	13µM*	12%	?
